A short description of assay [1]: Viability qHTS for spleen associated tyrosine kinase inhibitor (SYKi) naive MV4-11 cells (AID 1963823). Note: nearly all actives have a fitted effect of over 40% in size. A digest of the protocol: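 qHTS, SYK inhibitor-naive MV4-11; 500 cells/well; 72 hr compound exposure, 37 C; CellTiter-Glo added, 10 min RT; luminescence read.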
Assay [2] in a line: Viability qHTS for spleen associated tyrosine kinase inhibitor (SYKi) drug resistant MV4-11 cells (AID 1963824). Note: nearly all actives have a fitted effect of over 35% in size. In a few lines:
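CellTiter-Glo luminescence, read 10 min after reagent addition, reports viability after a 72 hr compound exposure. Cells are an MV4-11 line made resistant to SYK inhibition, seeded at 500 per well onto compound-containing plates.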

Assay [3] can be described thus: Quantitative highthroughput screen to assess conditional lethalithy of NOMO1 cells grown in RPMI1640 with untreated serum (RPMI+s) (AID 1963876).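 For Viability: 100% = DMSO wells and 0% = empty wells without cells.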 Note: nearly all actives have a fitted effect of over 35% in size. A digest of the protocol:
(§1)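 Each medium arm—HPLM with 10% dialyzed FBS, or RPMI1640 with 5 mM glucose and 10% untreated or dialyzed FBS—was screened against an 11-point, 3-fold compound titration for 48 h at 37 °C, with CellTiter-Glo luminescence as endpoint.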

Assay [4] can be described thus: Quantitative highthroughput screen to assess conditional lethalithy of P12 Ichikawa cells grown in RPMI1640 with untreated serum (RPMI+s) (AID 1963881).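 For Viability: series mostly up to about 46 µM; 100% = DMSO wells and 0% = empty wells without cells.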 Note: nearly all actives have a fitted effect of over 35% in size. As to conditions: Potency: viability. In a few lines:
as §1

Assay [5] in a line: Quantitative highthroughput screen to assess conditional lethalithy of SEM cells grown in RPMI1640 with unreated serum (RPMI+s) (AID 1963883).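 For Viability: 100% = DMSO wells and 0% = empty wells without cells.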 Note: nearly all actives have a fitted effect of over 35% in size. In a few lines: as §1
Assay [6] is described as follows: Quantitative highthroughput screen to assess conditional lethalithy of SEM cells grown in RPMI1640 with dialyzed fetal bovine serum (RPMI+ds) (AID 1963884).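 For Viability: series mostly up to about 46 µM; 100% = DMSO control wells and 0% = empty wells without cells.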 Note: nearly all actives have a fitted effect of over 35% in size. In a few lines: as §1
Assay [7] is described as follows: Cellular viability qHTS for adrenocortical cancer (ACC) cell line NCI-H295R (AID 1963990). Note: nearly all actives have a fitted effect of over 60% in size. In a few lines: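 Viability of NCI-H295R after 48 h of treatment (final up to 46 uM) measured through cellular ATP luminescence.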
Assay [8] is described as follows: Quantitative highthroughput screen to assess conditional lethalithy of P12 Ichikawa cells grown in Human Plasma-Like Medium with dialyzed fetal bovine serum (HPLM+ds) (AID 1963879). For Viability: series mostly up to about 46 µM. Note: nearly all actives have a fitted effect of over 35% in size. As to conditions: Potency: viability. A digest of the protocol: as §1
Assay [9] is described as follows: Quantitative highthroughput screen to assess conditional lethalithy of P12 Ichikawa cells grown in RPMI1640 with dialyzed fetal bovine serum (RPMI+ds) (AID 1963880).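 For Viability: 100% = DMSO wells and 0% = empty wells on each plate.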 Note: nearly all actives have a fitted effect of over 35% in size. As to conditions: Potency: P12-Ichikawa viability. A digest of the protocol:
as §1

A short description of assay [10]: Quantitative highthroughput screen to assess conditional lethalithy of SEM cells grown in Human Plasma-Like Medium with dialyzed fetal bovine serum (HPLM+ds) (AID 1963882). For Viability: series mostly up to about 46 µM. Note: nearly all actives have a fitted effect of over 35% in size. In a few lines:
as §1

Assay [11] is described as follows: Cellular viability qHTS for adrenocortical cancer (ACC) cell line SW-13 (AID 1963989).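 For activity (max response): cells grown in serum-free medium with ITS supplement; % is set by controls: 0 for no effect and ±100 for the full control effect.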 Note: nearly all actives have a fitted effect of over 65% in size. As to conditions: SW-13 ACC cells viability, CellTiter-Glo, 48 h; activity (max response): stronger effect = lower value. In a few lines: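 Here, serum-free SW-13 cultures were dosed up to 46 uM. Following 48 h, ATP-dependent luminescence (CellTiter-Glo) reported viable cells, and logistic modeling produced IC50 values.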

Assay [12] is described as follows: Quantitative highthroughput screen to assess conditional lethalithy of NOMO1 cells grown in Human Plasma-Like Medium with dialyzed fetal bovine serum (HPLM+ds) (AID 1963878). Note: nearly all actives have a fitted effect of over 35% in size. A digest of the protocol: as §1

Values joined by “and” are separate entries in the source; they are usually repeats but may differ in a detail not shown here. Identical values can stand only once. Inconclusive results are not listed. A number with no mark means an inactive call. Active and inactive are the calls of the source. Calls come from the whole dose curve; as a rule, active = well fitted curve in the direction sought with a large enough effect; inconclusive = small, poorly fitted or top-dose-only effect, or another doubt; inactive = no such curve, though single readings can be large; an effect the other way counts as inactive or inconclusive.

We go through 14 molecules from PubChem BioAssay (NCATS).
Potency is the fitted concentration of half-maximal effect.

For the molecule `CCOc1ccc(Nc2nc(-c3c(C)nc4ccccn34)cs2)cc1`, the Potency in assay [1] was 41.1 nM (active) and 33.2 nM (active); in [2] it was 41.1 nM (active) and 29.5 nM (active); in assay [3] it was 0.0833 µM (active); in assay [4], 0.059 µM (active); in assay [5] it was 0.0469 µM (active); in assay [6], 0.105 µM (active). For the same molecule, the Potency in [7] was 0.708 µM (active).
In the case of `CC(C)=CC[C@@H](O)C1=CC(=O)c2c(O)ccc(O)c2C1=O`, the Potency in assay [1] is 5.25 µM (active); in [2] it was 2.63 µM (active); in assay [3], 1.66 µM (active); in [8], 9.35 µM (active); in [9], 13.2 µM (active); in [4], 10.5 µM (active). Moreover, the Potency entry in assay [10] was “inactive”.
With `Nc1ccc(C(=O)Nc2cccc(-c3nc(N4CCOCC4)c4oc5ncccc5c4n3)c2)cn1`, the Potency was 10.3 µM (active) in assay [1]; 3.66 µM (active) in [2]; 20.9 µM (active) in assay [10]; 18.7 µM (active) in assay [5]; 20.9 µM (active) in [6]. Besides, the Potency result in assay [3] was “inactive”. Moreover, the activity (max response) in assay [11] was -13.4%.
Turning to `Cc1ccc(NC(=O)c2ccc(CN3CCN(C)CC3)cc2)cc1Nc1nc(-c2cccnc2)cs1`, the Potency in assay [1] was 11.6 µM (active) and 14.8 µM (active); in assay [2], 13 µM (active) and 13.2 µM (active); in [12], 0.372 µM (active); in assay [11], 25.1 µM (active); in [7], 22.4 µM (active). The Potency result in [3] was “inactive”.
Consider `FC(F)(F)c1ccc(CNc2ccc(Cc3c[nH]c4ncc(Cl)cc34)cn2)cn1`, for which the Potency is 146 nM (active) and 417 nM (active) in assay [1]; 366 nM (active) and 833 nM (active) in assay [2]; 2.34 µM (active) in assay [3]; 0.295 µM (active) in assay [8]; 3.31 µM (active) in [9]; 3.71 µM (active) in [4]. Also, the Potency in assay [10] is 1.86 µM (active); in assay [5], 0.132 µM (active); in assay [6], 1.48 µM (active).
As to `NCCCC(N)(C(=O)O)C(F)F` (configuration not stated), the Potency result in assay [1], in assay [2], in assay [3], in assay [9], in [4] and in assay [10] was “inactive” each time. Also, the Potency entry in [5], in assay [6] and in assay [7] was “inactive” each time. For the same molecule, the activity (max response) in assay [11] is 1.41% and -0.581%.
`CS(=O)(=O)CCNCc1ccc(-c2ccc3ncnc(Nc4ccc(OCc5cccc(F)c5)c(Cl)c4)c3c2)o1`: the Potency is 20.6 µM (active) and 14.8 µM (active) in [1]; 16.8 µM (active) and 8.2 µM (active) and 11.8 µM (active) in assay [2]; 18.7 µM (active) in assay [3]; 18.7 µM (active) in assay [9]; 18.7 µM (active) in assay [4]; 23.5 µM (active) in assay [6]. Moreover, the Potency in assay [11] was 18.4 µM (active) and 14.1 µM (active); in [7], 23.1 µM (active) and 17.8 µM (active). The Potency result in assay [8] was “inactive”.
For `COc1cc([C@@H]2c3cc4c(cc3[C@H](O)[C@H]3COC(=O)[C@H]23)OCO4)cc(OC)c1OC`, the Potency in [1] was 26.6 nM (active) and 26.3 nM (active); in [2] it was 37.6 nM (active) and 37.2 nM (active); in assay [3], 0.0042 µM (active); in [8], 0.0019 µM (active); in assay [9], 0.0021 µM (active); in assay [4], 0.0021 µM (active). Moreover, the Potency is 0.0026 µM (active) in [10]; 0.0019 µM (active) in assay [5]; 0.0026 µM (active) in assay [6]; 9.2 nM (active) and 44.7 nM (active) in assay [11]; 7.3 nM (active) and 50.1 nM (active) in assay [7].
In the case of `CC(C)Nc1cc(-c2c[nH]c(C(=O)N[C@H](CO)c3cccc(Cl)c3)c2)c(Cl)cn1`, the Potency in assay [1] was 2.91 µM (active) and 2.09 µM (active); in assay [2] it was 1.64 µM (active) and 2.63 µM (active); in [3] it was 14.8 µM (active); in assay [10] it was 20.9 µM (active); in assay [5] it was 18.6 µM (active); in assay [6] it was 16.6 µM (active). Further, the Potency in assay [11] is 15.8 µM (active); in [7], 8.91 µM (active).
Regarding `Cc1ccc(C(=O)Nc2cccc(C(F)(F)F)c2)cc1Nc1nc(-c2cccnc2)nc2c1cnn2C`, the Potency in assay [1] is 8.33 µM (active); in [2], 6.61 µM (active); in [11] it was 2.51 µM (active). The Potency entry in assay [3], in [8], in assay [9] and in assay [4] was “inactive” throughout.
As to `Nc1ccc(C(=O)c2cc3c(ccc4ccccc43)[nH]2)cc1`, the Potency in assay [1] was 4.28 µM (active); in [2], 4.81 µM (active); in assay [3], 14.8 µM (active); in assay [8], 2.96 µM (active); in assay [4], 3.32 µM (active); in [10], 2.96 µM (active). Moreover, the Potency was 3.72 µM (active) in assay [5], 2.96 µM (active) in assay [6], 2.24 µM (active) in assay [11] and 2.51 µM (active) in assay [7].
`Cc1cc(Cl)ccc1OCCCC(=O)NO`: the Potency in [1] was 14.8 µM (active); in assay [2] it was 13.2 µM (active); in assay [3], 14.8 µM (active); in assay [8] it was 8.33 µM (active); in assay [9], 1.48 µM (active); in [4], 5.9 µM (active). Besides, the Potency in assay [5] was 10.5 µM (active); in [6], 9.35 µM (active); in assay [7], 1.26 µM (active).
Consider `COc1cc2c(cc1-c1c(C)noc1C)ncc1[nH]c(=O)n([C@H](C)c3ccccn3)c12`, for which the Potency in assay [1] is 0.206 µM (active); in [2] it was 0.259 µM (active); in [3] it was 3.32 µM (active); in assay [8], 5.9 µM (active); in assay [10], 1.87 µM (active); in assay [5], 1.87 µM (active). Besides, the Potency in assay [6] was 1.48 µM (active). Also, the activity (max response) in assay [11] was -16.6%.
On to `c1cncc(CN2CCC(n3ncc4c(N5CCOCC5)nc(-c5ccc6[nH]ccc6c5)nc43)CC2)c1`, for which the Potency is 1.03 µM (active) and 1.32 µM (active) in assay [1]; 1.84 µM (active) and 1.86 µM (active) in assay [2]; 16.6 µM (active) in assay [3]; 13.2 µM (active) in assay [9]; 13.2 µM (active) in assay [4]; 14.8 µM (active) in assay [5]. Besides, the Potency is 14.8 µM (active) in assay [6] and 3.55 µM (active) in [7]. The activity (max response) in assay [11] was -29.6%.
